This is part of a sample that, as a whole, favours compounds with a hit. Of some 83,000 tested, about 20% had one in any assay.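 Cell lines were cultured in 96-well plates, exposed to a single compound concentration, and assessed for percent growth 48 hours later.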 Values without a mark were called inactive. The source made the active and inactive calls. How the source made its calls: active means growth percent below 10; inactive means the rest.

Some test systems named below: NCI-H23 lung; NCI-H226 lung; NCI-H322M lung; HOP-62 NSCLC; NCI-H460 lung; HOP-92 NSCLC; NCI-H522 lung; A549/ATCC NSCLC; 786-0 renal; COLO 205 colon; DU-145 prostate; K-562 leukemia; MALME-3M melanoma; MDA-MB-231 breast; RXF 393 renal; SF-268 CNS; SF-295 CNS; SF-539 CNS; UACC-257 melanoma; M14 melanoma.
Common to all, as to experiment: NCI-60 one-dose screen, 48 h (100 = growth as untreated, 0 = no growth, -100 = all killed)
What all share (conditions): 10 µM unless noted

In the case of `O=C(CCl)Nc1ccc2c(Nc3cc(O)ccc3Cl)ncnc2c1`, the growth was -74% (active) in the assay with NCI-H23 lung; -35% (active) with NCI-H226 lung; 5.63% (active) in the assay on NCI-H322M lung; -63.5% (active) in the assay on HOP-62 NSCLC; -54.8% (active) in the assay with NCI-H460 lung; -85% (active) in the assay with HOP-92 NSCLC. The growth in the assay on NCI-H522 lung was -65.8% (active); in the assay on A549/ATCC NSCLC, -56.9% (active); in the assay on 786-0 renal, -89.8% (active); in the assay with COLO 205 colon, -51.9% (active); with DU-145 prostate, -89.1% (active); in the assay on K-562 leukemia, -36% (active). In addition, the growth is -86.4% (active) with MALME-3M melanoma; -84.5% (active) in the assay with MDA-MB-231 breast; -88.6% (active) in the assay on RXF 393 renal; -56.1% (active) in the assay with SF-268 CNS; -77.1% (active) in the assay with SF-295 CNS; -94% (active) in the assay on SF-539 CNS. Besides, the growth in the assay on UACC-257 melanoma was -11.5% (active); in the assay with M14 melanoma, -77.1% (active).
Consider `CCCCCn1sc(=O)n(Cc2ccc(CNC(=O)OCc3ccc4c(Cl)cc(Cl)c(O)c4n3)cc2)c1=O`, for which the growth with NCI-H23 lung is 73.2%; with NCI-H226 lung it was 65.8%; with NCI-H322M lung, 55.7%; in the assay on HOP-62 NSCLC, 41.7%; with NCI-H460 lung, 27.1%; in the assay on HOP-92 NSCLC, 76.2%. The growth with NCI-H522 lung is 66.1%; in the assay with A549/ATCC NSCLC it was 49.7%; in the assay on 786-0 renal it was 61.2%; in the assay with COLO 205 colon, 106%; in the assay on DU-145 prostate it was 63.9%; in the assay with K-562 leukemia it was 45.8%. Moreover, the growth with MALME-3M melanoma is 70.4%; with MDA-MB-231 breast, 75.6%; in the assay with RXF 393 renal it was 32.5%; with SF-268 CNS, 66.6%; with SF-295 CNS, 35.1%; with SF-539 CNS it was 77.1%. Further, the growth in the assay on UACC-257 melanoma is 87.9%; in the assay with M14 melanoma it was 58.8%.
As for `NC(=O)c1ccc(NC(=O)c2oc3ccccc3c2-c2cnn(-c3ccccc3)c2)cc1`, the growth with NCI-H23 lung was -21.9% [50 µM] (active); in the assay on NCI-H226 lung it was 13.9% [50 µM]; with NCI-H322M lung it was 23.7% [50 µM]; in the assay with HOP-62 NSCLC, 5.91% [50 µM] (active); in the assay on NCI-H460 lung it was 5.78% [50 µM] (active); in the assay with HOP-92 NSCLC, -27.3% [50 µM] (active). Besides, the growth with NCI-H522 lung was 21.4% [50 µM]; in the assay on A549/ATCC NSCLC it was 8.08% [50 µM] (active); with 786-0 renal, -26.8% [50 µM] (active); with COLO 205 colon it was 19.9% [50 µM]; in the assay with DU-145 prostate it was 7.15% [50 µM] (active); in the assay with K-562 leukemia it was 46% [50 µM]. Further, the growth is -7.76% [50 µM] (active) in the assay with MALME-3M melanoma; -68% [50 µM] (active) with MDA-MB-231 breast; -29.1% [50 µM] (active) in the assay with RXF 393 renal; 27.4% [50 µM] in the assay on SF-268 CNS; 15.6% [50 µM] in the assay with SF-295 CNS; -21.7% [50 µM] (active) in the assay with SF-539 CNS. The growth in the assay with UACC-257 melanoma is 47.3% [50 µM]; in the assay with M14 melanoma, -0.698% [50 µM] (active).
As for `Cn1c(=O)c2c(nc(NC3=NS(=O)(=O)c4ccccc43)n2Cc2ccccc2)n(C)c1=O`, the growth in the assay on NCI-H23 lung was 92.5%; in the assay on NCI-H226 lung, 88.5%; in the assay on NCI-H322M lung, 101%; in the assay on HOP-62 NSCLC it was 93.4%; in the assay with NCI-H460 lung it was 102%; with HOP-92 NSCLC it was 94%. Besides, the growth is 94.1% in the assay on NCI-H522 lung; 102% in the assay on A549/ATCC NSCLC; 101% with 786-0 renal; 120% with COLO 205 colon; 108% in the assay on DU-145 prostate; 104% in the assay on K-562 leukemia. The growth in the assay on MALME-3M melanoma is 109%; in the assay with MDA-MB-231 breast, 90.4%; in the assay on RXF 393 renal it was 78.3%; in the assay with SF-268 CNS it was 96.7%; in the assay with SF-295 CNS it was 103%; in the assay on SF-539 CNS, 100%. The growth in the assay on UACC-257 melanoma is 109%; in the assay with M14 melanoma, 106%.
Consider `CNCc1cccc2c1OCCOCCN(C)C(=O)CN(C)S(=O)(=O)c1ccc(cc1)-c1cnc(N)c(n1)C(=O)N2`, for which the growth is 6.92% (active) in the assay with NCI-H23 lung; -33.3% (active) in the assay with NCI-H226 lung; 40.4% with NCI-H322M lung; -6.9% (active) with HOP-62 NSCLC; -40.9% (active) with NCI-H460 lung; 46.5% with HOP-92 NSCLC. For the same compound, the growth with NCI-H522 lung was 23.5%; in the assay with A549/ATCC NSCLC it was 11.9%; in the assay on 786-0 renal, -40.3% (active); in the assay with COLO 205 colon, 19.9%; with DU-145 prostate, 7.84% (active); in the assay with K-562 leukemia, -39.5% (active). Also, the growth is -85.3% (active) in the assay with MALME-3M melanoma; 67.6% in the assay on MDA-MB-231 breast; -0.929% (active) in the assay with RXF 393 renal; 28.3% in the assay on SF-268 CNS; 36.1% in the assay with SF-295 CNS; -50.7% (active) in the assay on SF-539 CNS. Besides, the results for the growth with UACC-257 melanoma and with M14 melanoma were 41.6% and 2.41% (active), respectively.
As to `Cn1c(/C=C/[N+](=O)[O-])cc2ccccc21`, the growth in the assay on NCI-H23 lung was -24.5% (active); in the assay on NCI-H226 lung it was 4.78% (active); in the assay with NCI-H322M lung it was 105%; in the assay with HOP-62 NSCLC it was 76.7%; in the assay on NCI-H460 lung, 62.7%; with HOP-92 NSCLC, 84%. In addition, the growth was 70.5% in the assay on NCI-H522 lung; 48% in the assay with A549/ATCC NSCLC; 75.7% with 786-0 renal; 12.5% in the assay with COLO 205 colon; -8.11% (active) in the assay with DU-145 prostate; 7.24% (active) with K-562 leukemia. In addition, the growth was 91.4% with MALME-3M melanoma; 63% with MDA-MB-231 breast; -97.1% (active) with RXF 393 renal; 93.4% in the assay with SF-268 CNS; 40.4% in the assay with SF-295 CNS; -53.4% (active) with SF-539 CNS. Moreover, the figures for the growth in the assay with UACC-257 melanoma and in the assay on M14 melanoma were -5.1% (active) and -70.1% (active), respectively.
Regarding `CCOC(=O)c1c2c(n3ccccc13)C(=O)c1ncccc1C2=O`, the growth with NCI-H23 lung was 4.7% (active); with NCI-H226 lung, 9.64% (active); with NCI-H322M lung, 11.4%; with HOP-62 NSCLC, -11.7% (active); with NCI-H460 lung it was 1.12% (active); with HOP-92 NSCLC, 28.4%. In addition, the growth with NCI-H522 lung is -22.2% (active); in the assay on A549/ATCC NSCLC, 8.27% (active); in the assay on 786-0 renal it was 2.37% (active); in the assay with COLO 205 colon, 20.7%; in the assay with DU-145 prostate, 8.05% (active); in the assay on K-562 leukemia it was 11.2%. Besides, the growth with MALME-3M melanoma is 18.1%; in the assay with MDA-MB-231 breast it was 13.4%; in the assay with RXF 393 renal, 25%; with SF-268 CNS, 20%; in the assay with SF-295 CNS, 22.3%; in the assay on SF-539 CNS it was -2.14% (active). Also, the growth in the assay on UACC-257 melanoma is -3.95% (active); in the assay on M14 melanoma, -37.6% (active).
With `O=C(CCC(=O)c1nc2ncccc2[nH]1)NN1C(=O)CSC1c1ccc(Cl)cc1` (stereo not given), the growth in the assay with NCI-H23 lung is 91.4%; in the assay on NCI-H226 lung it was 95.9%; in the assay with NCI-H322M lung, 93.5%; in the assay with HOP-62 NSCLC, 93.9%; with NCI-H460 lung, 102%; in the assay on HOP-92 NSCLC, 111%. Besides, the growth in the assay on NCI-H522 lung is 83%; in the assay with A549/ATCC NSCLC it was 97.3%; with 786-0 renal it was 101%; in the assay with COLO 205 colon, 116%; in the assay with DU-145 prostate, 103%; in the assay with K-562 leukemia, 98.2%. Also, the growth in the assay with MALME-3M melanoma is 93%; in the assay with MDA-MB-231 breast, 98%; in the assay on RXF 393 renal, 103%; in the assay with SF-268 CNS it was 91.2%; in the assay on SF-295 CNS, 108%; with SF-539 CNS, 103%. The growth with UACC-257 melanoma is 105%; in the assay with M14 melanoma it was 98%.

Values taken from PubChem BioAssay (NCI).
